The nature of assay [1]: qHTS for inhibitors of adenylyl cyclases using a fission yeast platform: a pilot screen against the NCATS LOPAC library (AID 1347410).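 Further: plate controls were DMSO vehicle for no effect and DPI positive control for full effect.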 The gist of the method: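 GFP from fbp1-GFP reporter, read by Acumen laser cytometry, indicates AC inhibition in fission yeast expressing AC9, GNAS and PDE4D2. Cells grown 18 h in the dark at 30C with compounds, final up to 57 uM.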
Background: qHTS replaces the single test concentration by a dilution series.

Assay [2] concerns the target Protein phosphatase 1D (Homo sapiens) (UniProt O15297). The assay can be described thus: RapidFire Mass Spectrometry qHTS Assay for Modulators of WT P53-Induced Phosphatase 1 (WIP1) (AID 1347424).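 Further: amount of dephosphorylated VEPPL-S-QETFS peptide product formed by WIP1; series mostly up to about 63 µM; plate controls were DMSO wells for no effect and GSK830371 inhibitor control at 10 µM for full effect.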 The gist of the method:
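WIP1 (10 nM final) was preincubated 1 h at room temperature with compounds in Tris-HCl pH 7.5, 30 mM MgCl2, TCEP, EGTA, BSA; 2 uM VEPPL-pS-QETFS phosphopeptide was added for 5 min, quenched with formic acid, and dephosphorylated product quantified by RapidFire MS.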

Assay [3] shares this target. The assay can be described thus: Rhodamine-PBP qHTS Assay for Modulators of WT P53-Induced Phosphatase 1 (WIP1) (AID 1347425). Further: % of control where 0% means no effect. In outline: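 5 nM WIP1 + 10 uM Rh-PBP, 50 mM Tris pH 7.5, 30 mM MgCl2, 1 mM TCEP, 0.1 mM EGTA, BSA; cpds pinned, 1 hr RT; + 10 uM phosphopeptide; fluorescence 1-min reads x 11 min; delta = f1 - f0.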
Assay [4] can be described thus: Primary qHTS for inhibitors of La Crosse Virus (LACV) - induced cell death in SH-SY5Y cells (AID 1508616).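 Further: top concentration of the series differs between compounds; 0% = infected DMSO wells and 100% = uninfected DMSO wells; higher means more rescue of cells from virus-induced death.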 The gist of the method: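 Protection against LACV-induced cell death is scored in SH-SY5Y cells exposed to compounds and virus (0.01 MOI) for 6 days. Data normalized to virus-infected DMSO wells and virus-free DMSO wells.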
Assay [5] deals with Calcium and integrin-binding protein 1 (Homo sapiens) (UniProt Q99828). Briefly: Validation qHTS for Identification of Calcium Integrin Binding protein 1 (CIB1) Competitor (AID 1508618). Further: on the % scale 0 is the no-effect control and ±100 the full control effect. The gist of the method:
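Displacement of FITC-alphaIIb peptide (100 nM) from CIB1-GST (1 uM) is monitored by polarization in quantitative HTS format; buffer carries 5 mM CaCl2 and 125 mM NaCl at pH 7.4, incubations are at room temperature.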

Assay [6] has the same target. Briefly: Primary qHTS for Identification of Calcium Integrin Binding Protein 1 (CIB1) Competitor (AID 1508620).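 Further: GST tagged CIB1 binding a fluorescein labelled alphaIIb integrin peptide tracer; top concentration of the series differs between compounds; on the % scale 0 is the no-effect control and ±100 the full control effect.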 The gist of the method: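 Fluorescence polarization competition: CIB1-GST (1 uM final) preincubated with compound 15 min at room temperature, then FITC-labeled alphaIIb peptide (100 nM final) added for another 15 min. Polarization read at Ex 480/Em 540.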

Assay [7] is described as follows: Primary qHTS for small molecule stabilizers of the endoplasmic reticulum resident proteome: Secreted ER Calcium Modulated Protein (SERCaMP) assay (AID 1508630). Further: on the % scale 0 is the no-effect control and ±100 the full control effect. In outline:
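GLuc-SERCaMP-expressing SH-SY5Y cells, pretreated 16 h with compound, are challenged with thapsigargin to empty ER calcium stores; after 4 h, coelenterazine is added directly to the medium and luminescence is imaged.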

A short description of assay [8]: A High-Content qHTS Against Drug Library for the Identification of Small Molecules that Inhibit DYT1 Early Onset Primary Dystonia-Associated Cell Pathology (AID 1645839; calls by dose curve; further: series mostly up to about 46 µM). In outline: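 Readout: %pathology, the punctate EGFP-TorsinA distribution from imaging, as the primary channel and cell count as the toxicity counterscreen. HEK293 Flp-In cells expressing delE TorsinA were induced with tetracycline and treated with compound for 48 h.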

The nature of assay [9]: qHTS to identify inhibitors of the type 1 interferon - major histocompatibility complex class I in skeletal muscle: primary screen against the NCATS Pharmaceutical Collection (AID 1347407).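 Further: luminescence of HiBiT knocked into endogenous HLA-B as interferon-induced MHC class I level; on the % scale 0 is the no-effect control and ±100 the full control effect.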 In outline: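 Compounds […] were added to CRISPR-engineered HLA-B-HiBiT C25cl48 human myoblasts with 4.0 ng/ml IFN-beta. After 24 hrs at 37 C, cells were lysed and HiBiT luminescence measured.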

A short description of assay [10]: Validation qHTS assay for inhibitors of Activation Induced Cytidine Deaminase (AID): UDG Counterscreen signal (AID 1347427). Further: potency means the concentration at half of the fitted maximal effect. In outline:
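Counterscreen read of UDG activity (2 U/mL, 4/3x) in the FRET deamination format with AID (1 uM, 4/3x), DJC20/DJC23 substrates (250 nM, 4x), 4 h at room temperature. NaOH stop, fluorescence at 560 ex/665 em.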

Assay [11] deals with Single-stranded DNA cytosine deaminase (Homo sapiens) (UniProt Q9GZX7). The assay can be described thus: Validation qHTS assay for inhibitors of Activation Induced Cytidine Deaminase (AID): AID signal (AID 1347429). Further: potency means the concentration at half of the fitted maximal effect. The gist of the method: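 Fluorescence at 540 nm excitation and 590 nm emission reports ssDNA cytosine deamination by AID, with UDG in the same well. Compound-treated reactions ran 4 hr at room temperature with DJC20/DJC23 substrate, followed by 30 min NaOH treatment.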
Sequence of Single-stranded DNA cytosine deaminase (Homo sapiens) (Q9GZX7 whole entry, looked up): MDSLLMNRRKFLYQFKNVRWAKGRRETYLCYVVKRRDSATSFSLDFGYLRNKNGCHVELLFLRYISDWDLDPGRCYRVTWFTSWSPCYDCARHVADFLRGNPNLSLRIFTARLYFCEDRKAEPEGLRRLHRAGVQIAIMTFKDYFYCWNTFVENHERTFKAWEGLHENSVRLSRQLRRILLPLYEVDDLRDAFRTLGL

Assay [12] is described as follows: Confirmatory qHTS for small molecule stabilizers of the endoplasmic reticulum resident proteome: Secreted ER Calcium Modulated Protein (SERCaMP) assay (AID 1508628). Further: nearly all actives have a fitted effect of over 40% in size. Further: potency means the concentration at half of the fitted maximal effect. In outline: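 SH-SY5Y cells stably expressing GLuc-SERCaMP, treated 16 h with compound (primary 1.53, 7.67, 38.3 uM; confirmation 11 concentrations, up to 76.6 uM), then 100 nM thapsigargin for 4 h. Secreted Gaussia luciferase in medium read by coelenterazine luminescence.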

The nature of assay [13]: Counterscreen qHTS for small molecule stabilizers of the endoplasmic reticulum resident proteome: GLuc-NoTag assay (AID 1508627).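 Further: series mostly up to about 76 µM; 0% = thapsigargin alone and -100% = DMSO vehicle control.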 The gist of the method: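 SH-SY5Y cells stably expressing constitutively secreted GLuc (no SERCaMP tag) were pre-incubated 5 h, treated with compound for 19 h, then 100 nM thapsigargin for 4 h at 37C; medium GLuc read by coelenterazine luminescence.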
(In general: A counterscreen serves to expose hits that act by an unwanted route or on another target.)

A short description of assay [14]: Cell Viability qHTS for small molecule stabilizers of the endoplasmic reticulum resident proteome (AID 1508629). The conditions noted are these: cell viability counter-screen, 100 nM thapsigargin for final 4 h.

A number with no mark means an inactive call. Inconclusive results are not listed. The source made the active and inactive calls. Unless noted, the call rests on the fitted dose curve; in most records, active means well fitted curve in the direction sought with a large enough effect; inconclusive means small, poorly fitted or top-dose-only effect, or another doubt; inactive means no such curve, though single readings can be large; an effect the other way counts as inactive or inconclusive.

Sequence of Protein phosphatase 1D (Homo sapiens) (O15297 whole entry, looked up): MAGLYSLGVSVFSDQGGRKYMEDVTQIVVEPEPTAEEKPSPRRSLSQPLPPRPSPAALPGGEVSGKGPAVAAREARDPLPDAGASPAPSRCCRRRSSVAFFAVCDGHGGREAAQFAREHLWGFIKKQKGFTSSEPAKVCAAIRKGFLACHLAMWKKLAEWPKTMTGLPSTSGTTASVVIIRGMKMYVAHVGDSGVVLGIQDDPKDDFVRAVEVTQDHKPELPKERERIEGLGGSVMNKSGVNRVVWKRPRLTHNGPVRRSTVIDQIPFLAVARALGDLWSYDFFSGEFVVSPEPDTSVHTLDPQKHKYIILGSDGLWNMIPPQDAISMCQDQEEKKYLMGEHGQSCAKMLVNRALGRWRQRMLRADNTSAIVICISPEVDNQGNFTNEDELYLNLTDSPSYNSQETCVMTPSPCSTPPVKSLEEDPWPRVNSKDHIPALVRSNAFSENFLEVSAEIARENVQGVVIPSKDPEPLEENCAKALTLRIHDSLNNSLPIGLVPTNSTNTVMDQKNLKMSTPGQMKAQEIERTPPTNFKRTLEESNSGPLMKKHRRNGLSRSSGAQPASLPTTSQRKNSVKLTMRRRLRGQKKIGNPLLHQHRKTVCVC
Sequence of Calcium and integrin-binding protein 1 (Homo sapiens) (Q99828 whole entry, looked up): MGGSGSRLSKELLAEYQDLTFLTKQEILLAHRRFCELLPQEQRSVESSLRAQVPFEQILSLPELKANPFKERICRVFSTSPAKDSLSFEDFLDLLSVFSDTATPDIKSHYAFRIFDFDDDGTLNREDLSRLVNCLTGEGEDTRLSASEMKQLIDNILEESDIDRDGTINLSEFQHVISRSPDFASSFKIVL

For the compound `C[C@H](NC(CCc1ccccc1)C(=O)O)C(=O)N1CCC[C@H]1C(=O)O` (some centres not stated), the outcome in [1], in assay [2], in assay [3], in assay [4], in [5] and in [6] was inactive. In addition, the Potency entry in [7] and in [8] was “inactive” each time.
`Cc1c(Cl)cccc1Nc1ccccc1C(=O)O`: the Potency result in assay [9] and in assay [7] was “inactive” throughout. For the same compound, the result in [6] was inactive.
`CO/N=C(\C(=O)N[C@@H]1C(=O)N2C(C(=O)O)=C(CSc3nc(=O)c(O)nn3C)CS[C@H]12)c1csc(N)n1`: the Potency result in [9] and in assay [8] was “inactive” in each case. Also, the compound was called inactive in [3], in assay [4] and in [6].
As for `CCN(CC)CCNC(=O)c1c(C)[nH]c(/C=C2\C(=O)Nc3ccc(F)cc32)c1C`, the result in [1], in [2], in [4], in assay [5] and in assay [6] was inactive.
Consider `Cc1cc(N)c2ccccc2[n+]1CCCCCCCCCC[n+]1c(C)cc(N)c2ccccc21`, for which the compound was classed as inactive in [1], in [4], in [5] and in assay [6]. Also, the figures for the Potency in [10] and in [11] were 89.1 µM (active) and 50.1 µM (active), respectively. Moreover, in assay [7], the Potency result was “inactive”.
In the case of `CCN(CC)CCCC(C)Nc1c2ccc(Cl)cc2nc2ccc(OC)cc12` (configuration not stated), the compound was called inactive in [1], in assay [2], in assay [3] and in assay [4]. Also, the Potency result in assay [11] and in [7] was “inactive” throughout.
Consider `CN1CCN(C2Cc3ccccc3Sc3ccc(Cl)cc32)CC1` (configuration not stated), for which the compound was called inactive in assay [1], in [2], in assay [3], in [4], in [5] and in assay [6]. Moreover, the Potency entry in assay [10] and in [11] was “inactive” throughout. Besides, in [12], the Potency is 17.8 µM (active).
With `O=C(O)c1ccccc1O`, the Potency result in assay [9], in [7] and in assay [8] was “inactive” in each case. For the same compound, the result in assay [2] and in assay [6] was inactive.
Take `O=c1cc(CO)occ1O`: the compound was called inactive in assay [2], in assay [4] and in [6]. Also, the Potency result in [13], in assay [12] and in assay [8] was “inactive” each time. Moreover, in assay [14], the max response was 8.05%.
With `COc1ccc2c(c1)C(=O)N(CCc1ccc(S(=O)(=O)NC(=O)NC3CCCCC3)cc1)C(=O)C2(C)C`, the call in [4] and in [6] was inactive. In addition, the Potency result in assay [7] was “inactive”.
`CC1(C)OC(=O)NC1=O`: the result in assay [2], in assay [3], in assay [4] and in assay [6] was inactive. Moreover, in [8], the Potency result was “inactive”.
For the compound `C[C@H]1O[C@H](O[C@H]2[C@H](O)[C@@H](O)[C@@H](O[C@H]3[C@H](O)[C@@H](O)[C@H](O)O[C@@H]3CO)O[C@@H]2CO)[C@H](O)[C@@H](O)[C@@H]1N[C@H]1C=C(CO)[C@@H](O)[C@H](O)[C@H]1O`, the result in [2], in assay [3], in assay [4] and in [6] was inactive. Also, in [7], the Potency entry was “inactive”.
For the compound `COc1ccccc1O`, the compound was classed as inactive in [2], in assay [3], in [4] and in [6]. Moreover, the Potency result in [8] was “inactive”.
For the compound `CC[N+](CC)(CC)CCOc1ccc(/C=C/c2ccccc2)cc1`, the compound was called inactive in assay [2], in [3], in [4] and in assay [6]. Moreover, the Potency result in assay [7] and in [8] was “inactive” each time.
`CC(=O)Oc1ccc(C2(c3ccc(OC(C)=O)cc3)C(=O)Nc3ccccc32)cc1`: the compound was called inactive in assay [2] and in assay [6]. Further, in assay [8], the Potency result was “inactive”.
For the compound `CC(=O)Oc1c(C)c(C)c2c(c1C)CC[C@@](C)(CCC[C@H](C)CCC[C@H](C)CCCC(C)C)O2`, the compound was called inactive in [2], in assay [3], in assay [4] and in assay [6]. The Potency entry in assay [8] is “inactive”.
Regarding `Oc1ccc(C(O)CNCCCCCCNCC(O)c2ccc(O)c(O)c2)cc1O` (configuration not stated), the compound was classed as inactive in assay [2], in [3] and in assay [6]. Further, in assay [8], the Potency result is “inactive”.
Regarding `CN1CCOC(c2ccccc2)c2ccccc2C1` (configuration not stated), the compound was called inactive in assay [2], in assay [3] and in assay [6]. Besides, the Potency result in [8] is “inactive”.
Take `O=c1[nH]c(=O)c2[nH]c(=O)[nH]c2[nH]1`: the activity change, negative = inhibition in [2] was -6.34% [at 12.6 µM]; in assay [3], 10.4% [at 11.5 µM]; in [7], -1.24% [at 7.35 µM]. Further, the activity change in [4] was 1.46% [at 0.858 µM]. In assay [6], the outcome was inactive. Besides, the % pathology change, negative = correction in [8] is 7.44% [at 9.22 µM].
As to `NCC(=O)CCC(=O)O`, the outcome in [2], in assay [3], in assay [4] and in assay [6] was inactive. The Potency entry in assay [8] was “inactive”.
As to `O=c1cc[nH]c(=S)[nH]1`, the compound was classed as inactive in assay [2], in assay [3], in assay [4] and in [6]. The Potency result in assay [7] and in assay [8] was “inactive” throughout.
